Measured values: PubChem BioAssay (Tox21)
Inconclusive results are not listed. Calls of active or inactive are those of the source. Calls follow the shape of the dose curve; as a rule, active = well fitted curve in the direction sought with a large enough effect in the signal ratio in the repeat runs (not every such curve was filed as active); inconclusive = weak or mixed curves, or a change in a side signal; inactive = no such curve, though single readings can be large or run the other way; the % refers to the signal ratio.

Test: qHTS assay to identify small molecule agonists of the NFkB signaling pathway (AID 1159509)
Settings: NFkB-bla ME-180 cells, beta-lactamase FRET ratio, 5 h; series mostly up to 61 µM
From the text: National Center for Advancing Translational Sciences [NCATS]
NIH Chemical Genomics Center [NCGC]
U.S. Environmental Protection Agency [EPA]
National Institutes of Environmental Health Sciences [NIEHS]
National Toxicology Program [NTP]
U.S. Food and Drug Administration [FDA]
Transcription factors and their stimulated target gene expression play pivotal roles across many cellular processes including responses to environmental stimuli. Proper regulation of associated pathways is critical to maintain cell health and function. Constitutive activation of transcription factor pathways has been implicated in tumors as it may block cellular functions such as apoptosis and lead to invasion and metastasis. One important transcription factor that stimulates gene expression in response to cytokines, UV radiation, and other stimuli is nuclear factor-kappa B (NFkB). To measure activation of the NFkB pathway, the CellSensor NFkB-bla ME-180 cell line (Life Technologies, Carlsbad, CA) that stably expresses beta-lactamase reporter gene under the regulation of a NF-kB response element was used. This assay allows measurement of the NFkB pathway activity induced by compounds in a ME-180 cell line. This system quantitates NF-kB activity using a FRET-based assay system where beta-lactamase expression disrupts FRET, allowing for fluorescent measurement of activity. This cell line has been used to screen the Tox21 10K compound library and to identify compounds that induce the NFkB pathway activity.
Tox21 Assay Protocol Summary:
NFkB-bla ME-180 cells were dispensed at 2,000 cells/6 uL of assay medium per well into black wall/clear-bottom 1536-well plates using a Multidrop Combi (ThermoFisher Scientific, Waltham, MA) dispenser. After the assay plates were incubated at 37 C and 5% CO2 for an overnight, 23 nL of compounds dissolved in DMSO, positive controls or DMSO only was transferred to the assay plate by a Pintool station (Kalypsys, San Diego, CA). The assay plates were incubated at 37 C and 5% CO2 for 5 hr. One uL of LiveBLAzer B/G FRET substrate (Life Technologies) was added using a Flying Reagent Dispenser (Aurora Discovery, San Diego, CA) and the plates were incubated at room temperature for 1.5 hr. Fluorescence intensity (405 nm excitation, 460 nm and 530 nm emissions) was measured using an Envision plate reader (PerkinElmer, Shelton, CT).

Row | SMILES | outcome
1 | c1ccc(CN(Cc2ccccc2)Cc2ccccc2)cc1 | inactive
2 | O=C(c1ccc(Cl)cc1)c1ccc(Cl)cc1 | inactive
3 | COc1ccc(C(=O)c2ccc(C)cc2)c(O)c1 | inactive
4 | COC(=O)C(C)(C)C | inactive
5 | C[C@H](N)C(=O)N[C@@H](C)C(=O)NC1[C@H]2CN(c3nc4c(cc3F)c(=O)c(C(=O)O)cn4-c3ccc(F)cc3F)C[C@@H]12 (stereo not given in full) | inactive
6 | C1=COCCC1 | inactive
7 | Cc1cc(C)c(C)c(O)c1 | inactive
8 | CCCCCCCCOCCCN | inactive
9 | CC[C@H](NC(C)C)[C@H](O)c1ccc(O)c2[nH]c(=O)ccc12 | inactive
10 | CCC(C)C1N=C(C)C(C)S1 (stereo not given) | inactive
11 | CCC(=O)O[C@@H]1C[C@H]2CC[C@]1(C)C2(C)C | inactive
12 | Cc1c(Nc2ncccc2C(=O)O)cccc1C(F)(F)F | inactive
13 | CC(=O)Nc1cccc(N)c1 | inactive
14 | CC(C)Cc1nccs1 | inactive
15 | O=C(OCCCCCOC(=O)c1ccccc1)c1ccccc1 | inactive
16 | CC(=O)Nc1ccn(C2COC(COC(=O)c3ccccc3)O2)c(=O)n1 (stereo not given) | inactive
17 | CC1(C)[C@@H]2CC[C@]3(C2)[C@@H]1C(=O)CCC3(C)C | inactive
18 | CCC1=C(C)CN(C(=O)NCCc2ccc(S(=O)(=O)NC(=O)NC3CCC(C)CC3)cc2)C1=O (stereo not given) | inactive
19 | OCCCO | inactive
20 | O=c1[nH]nc(-c2ccc([N+](=O)[O-])o2)o1 | inactive

Row | SMILES | outcome
21 | CC(C)(C)c1ccc(CCC=O)cc1 | inactive
22 | CCCCOC(=O)C(C)Oc1ccc(Oc2ccc(C(F)(F)F)cn2)cc1 (stereo not given) | inactive
23 | c1ccc(CCNc2nc(-c3ccccc3)cs2)cc1 | inactive
24 | CCCCCCCCNC | inactive
25 | CCCCCCCCCCCCN1CCOCC1 | inactive
26 | SCCOCCOCCS | inactive
27 | O=P(c1ccccc1)(c1ccccc1)c1ccccc1 | inactive
28 | C=C[Si]1(C)O[Si](C)(C=C)O[Si](C)(C=C)O[Si](C)(C=C)O1 (stereo not given) | inactive
29 | CCOc1ccc2c(c1)C(C)CC(C)(C)N2 (stereo not given) | inactive
30 | Cc1c(-c2cccnc2)c2ccccc2n1CCCCC(=O)O | inactive
31 | O=S(=O)(O)c1cc(Cl)c(Cl)cc1Cl | inactive
32 | CCOC(=O)CC(O)(CC(=O)OCC)C(=O)OCC | inactive
33 | CC(C)(C)N | inactive
34 | Nc1ccc(F)cc1F | inactive
35 | CCCCCCCCC(=O)OCC(C)OC(=O)CCCCCCCC (stereo not given) | inactive
36 | O=C1c2ccccc2C(=O)C1c1ccc2cc(S(=O)(=O)O)cc(S(=O)(=O)O)c2n1 | inactive
37 | O=C(Cl)c1ccc(F)c(Cl)c1 | inactive
38 | C=CC(=O)OCCCCCCCCCC | inactive
39 | CC(C(=O)O)c1ccc(/C=C2\CCCCC2=O)cc1 (stereo not given) | inactive
40 | Nc1ncnc2c1ncn2[C@@H]1O[C@H](CO)[C@@H](O)[C@H]1O | inactive
